Laboratory results: PubChem BioAssay
Values without a mark were called inactive. The rule behind the calls is not given here.

Molecular target: Pantothenate synthetase (Mycobacterium tuberculosis (strain ATCC 25618 / H37Rv)) (UniProt P9WIL5)
Experiment: Coupled enzyme confirmation of inhibitors against recombinant Mtb PanC (AID 375);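 note: 0% = full reaction with vehicle and 100% = no enzyme background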
Details: coupled enzyme assay; at 10 µM, hits give high values

Pantothenate synthetase (Mycobacterium tuberculosis (strain ATCC 25618 / H37Rv)), sequence (P9WIL5 whole entry, looked up): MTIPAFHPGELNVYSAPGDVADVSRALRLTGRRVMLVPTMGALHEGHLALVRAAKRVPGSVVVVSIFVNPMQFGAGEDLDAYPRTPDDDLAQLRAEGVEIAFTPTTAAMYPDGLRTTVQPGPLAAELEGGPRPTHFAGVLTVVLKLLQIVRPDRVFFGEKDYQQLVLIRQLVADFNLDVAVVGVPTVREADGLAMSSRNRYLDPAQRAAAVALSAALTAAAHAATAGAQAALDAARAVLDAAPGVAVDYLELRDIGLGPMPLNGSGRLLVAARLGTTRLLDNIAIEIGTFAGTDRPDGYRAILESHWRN

Row | SMILES | inhibition
1 | OC(CCCN1CCC(O)(c2ccc(Cl)cc2)CC1)c1ccc(F)cc1 (stereo not given) | 5%
2 | Cc1ccc(Nc2cc(-n3nc(C)cc3C)ncn2)cc1 | 0%
3 | O=C(NC1CCCCC1)c1cc2nc(-c3ccco3)cc(C(F)(F)F)n2n1 | 0%
4 | O=C(CN1C(=O)COCC1=O)N1CCOCC1 | 0%
5 | CCOC(=O)CNC(=O)Cn1cnc2c(nnn2-c2cccc(Cl)c2)c1=O | 0%
6 | CCOC(=O)c1ccc(NC(=O)Cn2cc3c(n2)CCC(C)C3)cc1 (stereo not given) | 8%
7 | CCCNc1nc(N2CCOCC2)nc(N2CCOCC2)n1 | 0%
8 | CCN(CC)c1ccc2cc(-c3nc4ccccc4[nH]3)c(=O)oc2c1 | 0%
9 | Cn1c2ccccc2c2c(C(=O)NCCCN3CCCC3=O)cn(C3CCCCC3)c(=O)c21 | 8%
10 | COCC(=O)N(Cc1ccc(OC)cc1)Cc1nc2ccccc2c(=O)[nH]1 | 0%
11 | CC(C)(C)SCCNC(=O)CSc1ccccc1 | 7%
12 | Cc1ccc(OCC2Cn3c(nc4c3c(=O)n(C)c(=O)n4C)O2)cc1 (stereo not given) | 0%
13 | CCCN(Cc1cc2cc(C)ccc2[nH]c1=O)C(=O)c1cccc(OC)c1 | 0%
14 | Cc1c(C(=O)NCc2ccccn2)oc2ccccc12 | 0%
15 | O=C(O)C1CCCN(S(=O)(=O)c2ccc(Cl)s2)C1 (stereo not given) | 2%
16 | Nc1cccc2c1C(=O)N(c1ccccc1)C2=O | 0%
17 | Cc1ccc2occ(CN3CCN(c4ccccc4)CC3)c(=O)c2c1 | 0%
18 | O=c1c2c3c(sc2n2cnnc2n1CCc1ccccc1)CCCC3 | 5%
19 | C[C@]12CC[C@@H]3c4ccc(O[C@@H]5O[C@H](C(=O)O)[C@@H](O)[C@H](O)[C@H]5O)cc4CC[C@H]3[C@@H]1C[C@@H](O)[C@@H]2O | 14%
20 | N#Cc1nc(COc2ccccc2)oc1NCCN1CCOCC1 | 0%

Row | SMILES | inhibition
21 | O=C(CSc1nnc(C2CC2)n1Cc1ccccc1)c1ccc(S(=O)(=O)N2CCOCC2)cc1 | 0%
22 | CSc1nnc2n(CCc3ccccc3)c(=O)c3c4c(sc3n12)CCCC4 | 2%
23 | CCSc1nc2c(c(=O)n(C)c(=O)n2C)n1Cc1ccc(Cl)cc1 | 4%
24 | CCCc1nc(N2CCOCC2)c(C#N)c2c1CCCC2 | 4%
25 | CC(=O)c1cccc(NC(=O)N2CCCc3ccccc32)c1 | 1%
26 | Cc1c(N=C2SCC(=O)N2c2c(C)n(C)n(-c3ccccc3)c2=O)c(=O)n(-c2ccccc2)n1C | 3%
27 | COC(=O)c1ccc(C2CC(=O)Nc3cc(OC)c(OC)c(OC)c32)cc1 (stereo not given) | 0%
28 | Cc1nnc(SCC(=O)N2c3ccccc3CC2C)s1 (stereo not given) | 0%
29 | COc1cc(OC)nc(NC(=O)CSc2nc3ccccc3o2)n1 | 11%
30 | N#Cc1cnn(Cc2ccc(Cl)cc2)c1N | 0%
31 | Cc1cc(NC(=O)c2ccc3c(c2)C(=O)N(Cc2cccnc2)C3=O)no1 | 0%
32 | O=C(CCn1c(=O)c2ccccc2n(CC(=O)NCCC2=CCCCC2)c1=O)NCc1ccco1 | 4%
33 | Cc1c(NC(=O)c2cnn3c2NC(c2ccco2)CC3C(F)(F)F)c(=O)n(-c2ccccc2)n1C (stereo not given) | 9%
34 | COc1ccc(C)cc1C(=O)CCC(=O)Nc1ccccc1N1CCOCC1 | 2%
35 | O=C(Nc1ccc2c(c1)OCCO2)c1cnc2n(c1=O)CCS2 | 0%
36 | COc1ccccc1N1CCN(CC(O)COc2cccc3ccccc23)CC1 (stereo not given) | 3%
37 | CC1CCCN(C(=O)C23CCC(C)(C(=O)C2)C3(C)C)C1 (stereo not given) | 0%
38 | CC1Cc2ccccc2N1CC(=O)NC(=O)NCc1ccco1 (stereo not given) | 2%
39 | CCOc1cc(C(=O)N(C)Cc2cc3cc(OC)ccc3[nH]c2=O)cc(OCC)c1OCC | 0%
40 | COc1ccc(N2CCN(C(=O)CN3C(=O)C4CC=CCC4C3=O)CC2)cc1 (stereo not given) | 0%
